In PubChem BioAssay:
“And” between values parts separate entries of the source, which are not always exact repeats. Equal values may be shown once. Records with an inconclusive call do not appear. The source made the active and inactive calls.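 Rule for the calls, unless noted: active = normalized viability below 100% at a tested concentration; inactive = the rest.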

Experiments:
[1] = viability loss in pontine glioma line – cell-based, SU-DIPG-XVII, MIPE5.0, CellTiter-Glo, qHTS, dose response (AID 1347060; cut-off not given, nearly all actives have AC50 up to about 26 µM;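 for AC50: cells exposed to compound for 48 hours before viability readout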); conditions: CellTiter-Glo ATP luminescence
[2] = viability loss in pontine glioma line – cell-based, JHH-DIPG-1, MIPE4.0, CellTiter-Glo, qHTS, dose response (AID 1347062; cut-off not given, nearly all actives have AC50 up to about 27 µM;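 for AC50: cells exposed to compound for two days before readout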); conditions: JHH-DIPG-1 viability, CellTiter-Glo ATP luminescence
[3] = viability loss in pontine glioma line – cell-based, SU-DIPG-IV, MIPE4.0, CellTiter-Glo, qHTS, dose response (AID 1347063; cut-off not given, nearly all actives have AC50 up to about 30 µM;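 note: compound exposure lasted 48 hours before the viability readout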); conditions: CellTiter-Glo ATP luminescence
[4] = viability loss in pontine glioma line – cell-based, SU-DIPG-XIII, MIPE5.0, CellTiter-Glo, qHTS, dose response (AID 1347064; cut-off not given, nearly all actives have AC50 up to about 23 µM;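 for AC50: cells exposed to compound for 48 hours before the viability read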); conditions: CellTiter-Glo ATP luminescence
[5] = viability loss in pontine glioma line – cell-based, SU-DIPG-XXV, MIPE5.0, CellTiter-Glo, qHTS, dose response (AID 1347065; cut-off not given, nearly all actives have AC50 up to about 26 µM;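 note: cells exposed to compound for 48 hours before ATP readout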); conditions: CellTiter-Glo ATP luminescence
[6] = growth inhibition of DIPG cells – cell-based, MIPE4.0 library, CellTiter-Glo luminescence, qHTS (AID 1347066; cut-off not given, nearly all actives have AC50 up to about 30 µM;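 note: cells exposed to compound for 48 hours before readout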); conditions: SU-DIPG-VI viability, CellTiter-Glo ATP luminescence
[7] = viability loss with induced miR-34 in A549 – imaging, A549 dox-inducible miR-34, nuclei and caspase counts, primary screen (AID 1347080;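 active = compounds whose cell count with miR-34 switched on is under 0.7 times the count with it off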); conditions: A549 miR-34 inducible, Hoechst nuclei count, 48 h
[8] = compounds altering HSF1 focus formation in cells – imaging, Selleck Cancer Library (AID 1347162; in the data active = plate-normalised HSF1 focus index below about 0.46); conditions: human cells, HSF1 nuclear foci imaging, at 10 µM; SSMD: measured here: HSF1 foci SSMD mean; cell count: measured here: cell number; plate-normalised HSF1 focus index: stronger effect = lower value
[9] = MELAS cybrid and Rieske KO viability enhancers – cell-based, MELAS cybrids, Rieske KO mouse fibroblasts, CellTiter-Glo, primary screen (AID 1508586;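 active = mean z-score across replicates of 1.96 or higher in either the MELAS or the Rieske mutant cell line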;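 note: z relative to plate mean and SD of compound and empty wells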); conditions: low glucose
[10] = drug combination growth inhibition, ovarian cancer – cell-based, oncology-focused library, rucaparib conditional, profiling panel (AID 1508598); conditions: patient-derived ovarian cancer cells, CellTiter-Glo viability, 144 h, stronger effect = lower value
[11] = JHH-DIPG-1 glioma cell viability, MIPE5.0 library, CellTiter-Glo luminescence, qHTS (AID 1347067; cut-off not given, nearly all actives have AC50 up to about 26 µM;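 note: cells exposed to compound for 48 hours before readout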); conditions: JHH-DIPG-1 glioma viability, CellTiter-Glo ATP luminescence
[12] = growth inhibition of DIPG cells – cell-based, MIPE5.0 library, qHTS (AID 1347068; cut-off not given, nearly all actives have IC50 up to about 30 µM;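 for IC50: cells exposed to compound for 48 hours before viability readout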); conditions: SU-DIPG-XXV viability
[13] = stronger effect = lower value, cell number ratio, induced over uninduced
[14] = measured here: relative caspase fold change +Dox/-Dox
[15] = measured here: total cells with miR-34 induction, stronger effect = lower value
[16] = measured here: total cells without miR-34 induction
[17] = MELAS cybrid survival, CellTiter-Glo 48 h, stronger effect = higher value
[18] = Rieske KO mouse fibroblast survival, CellTiter-Glo 72 h
[19] = at 0.000305 µM, OCI-C5x cells, with rucaparib 10 µM, 100% = cells with rucaparib alone
[20] = at 0.000305 µM, OCI-C5x cells, without rucaparib
[21] = at 0.000305 µM, OCI-P5x cells, with rucaparib 20 µM, 100% = cells with rucaparib alone
[22] = at 0.000305 µM, OCI-P5x cells, without rucaparib
[23] = at 0.00122 µM, OCI-C5x cells, with rucaparib 10 µM, 100% = cells with rucaparib alone
[24] = at 0.00122 µM, OCI-C5x cells, without rucaparib
[25] = at 0.00122 µM, OCI-P5x cells, with rucaparib 20 µM, 100% = cells with rucaparib alone
[26] = at 0.00122 µM, OCI-P5x cells, without rucaparib
[27] = at 0.00488 µM, OCI-C5x cells, with rucaparib 10 µM, 100% = cells with rucaparib alone
[28] = at 0.00488 µM, OCI-C5x cells, without rucaparib
[29] = at 0.00488 µM, OCI-P5x cells, with rucaparib 20 µM, 100% = cells with rucaparib alone
[30] = at 0.00488 µM, OCI-P5x cells, without rucaparib
[31] = at 0.0195 µM, OCI-C5x cells, with rucaparib 10 µM, 100% = cells with rucaparib alone
[32] = at 0.0195 µM, OCI-C5x cells, without rucaparib
[33] = at 0.0195 µM, OCI-P5x cells, with rucaparib 20 µM, 100% = cells with rucaparib alone
[34] = at 0.0195 µM, OCI-P5x cells, without rucaparib
[35] = at 0.0781 µM, OCI-C5x cells, with rucaparib 10 µM, 100% = cells with rucaparib alone
[36] = at 0.0781 µM, OCI-C5x cells, without rucaparib
[37] = at 0.0781 µM, OCI-P5x cells, with rucaparib 20 µM, 100% = cells with rucaparib alone
[38] = at 0.0781 µM, OCI-P5x cells, without rucaparib
[39] = at 0.313 µM, OCI-C5x cells, with rucaparib 10 µM, 100% = cells with rucaparib alone
[40] = at 0.313 µM, OCI-C5x cells, without rucaparib
[41] = at 0.313 µM, OCI-P5x cells, with rucaparib 20 µM, 100% = cells with rucaparib alone
[42] = at 0.313 µM, OCI-P5x cells, without rucaparib
[43] = at 1.25 µM, OCI-C5x cells, with rucaparib 10 µM, 100% = cells with rucaparib alone
[44] = at 1.25 µM, OCI-C5x cells, without rucaparib
[45] = at 1.25 µM, OCI-P5x cells, with rucaparib 20 µM, 100% = cells with rucaparib alone
[46] = at 1.25 µM, OCI-P5x cells, without rucaparib
[47] = at 5 µM, OCI-C5x cells, with rucaparib 10 µM, 100% = cells with rucaparib alone
[48] = at 5 µM, OCI-C5x cells, without rucaparib
[49] = at 5 µM, OCI-P5x cells, with rucaparib 20 µM, 100% = cells with rucaparib alone
[50] = at 5 µM, OCI-P5x cells, without rucaparib

CC(C)c1ccccc1Cc1cc(C(=O)Nc2ccc(S(=O)(=O)c3ccccc3C(C)(C)C)cc2)c(O)c(O)c1O
7240: cell count [8]
-1.79: SSMD [8]
2090: cell count [7, 15]
inactive: fold change [7, 13] 0.928 | plate-normalised HSF1 focus index [8] 0.912 | viability [10, 19] 105% | viability [10, 20] 115% | viability [10, 21] 124% | viability [10, 22] 124% | viability [10, 23] 103% | viability [10, 24] 119% | viability [10, 25] 117% | viability [10, 26] 116% | viability [10, 27] 113% | viability [10, 28] 116% | viability [10, 29] 117% | viability [10, 30] 121% | viability [10, 31] 110% | viability [10, 32] 109% | viability [10, 33] 118% | viability [10, 34] 114% | viability [10, 35] 110% | viability [10, 36] 111% | viability [10, 37] 119% | viability [10, 38] 114% | viability [10, 39] 101% | viability [10, 40] 112% | viability [10, 41] 112% | viability [10, 42] 110% | viability [10, 43] 106% | viability [10, 44] 118%
-0.101: z-score [9, 18]
2260: cell count [7, 16]
0.84: fold change [7, 14]
active: AC50 [1] 23.5 µM | AC50 [2] 23.5 µM | AC50 [3] 23.5 µM | AC50 [4] 20.9 µM | AC50 [5] 23.5 µM | AC50 [6] 9.35 µM | z-score [9, 17] 2.95 | viability [10, 45] 98.8% | viability [10, 46] 97.4% | viability [10, 47] 21.8% | viability [10, 48] 90.4% | viability [10, 49] 10.9% | viability [10, 50] 21.5%

Cc1[nH]c(/C=C2\C(=O)Nc3ccc(S(=O)(=O)N(C)c4cccc(Cl)c4)cc32)c(C)c1C(=O)N1CCN(C)CC1
inactive: plate-normalised HSF1 focus index [8] 1.1
active: AC50 [1] 9.34 µM | AC50 [2] 20.9 µM | AC50 [3] 23.5 µM | AC50 [4] 7.42 µM | AC50 [5] 7.42 µM | AC50 [6] 11.8 µM | AC50 [11] 8.33 µM
7040: cell count [8]
1.63: SSMD [8]

O=C(Nc1cn[nH]c1-c1nc2ccc(CN3CCOCC3)cc2[nH]1)NC1CC1
active: AC50 [1] 1.66 µM | AC50 [2] 10.5 µM | AC50 [3] 1.32 µM | AC50 [4] 5.9 µM | AC50 [5] 0.661 µM | AC50 [11] 1.86 µM | IC50 [12] 8.33 µM | z-score [9, 17] 2.04 | viability [10, 35] 82% | viability [10, 38] 76.9% | viability [10, 39] 89.8% | viability [10, 42] 66.7% | viability [10, 43] 36.1% | viability [10, 44] 48.8% | viability [10, 46] 53.2% | viability [10, 47] 26.8% | viability [10, 48] 18.2% | viability [10, 49] 39.6% | viability [10, 50] 18.8%
-1.89: z-score [9, 18]
1110: cell count [7, 16]
1190: cell count [7, 15]
inactive: fold change [7, 13] 1.08 | viability [10, 19] 103% | viability [10, 20] 125% | viability [10, 21] 120% | viability [10, 22] 122% | viability [10, 23] 128% | viability [10, 24] 132% | viability [10, 25] 111% | viability [10, 26] 116% | viability [10, 27] 116% | viability [10, 28] 119% | viability [10, 29] 116% | viability [10, 30] 118% | viability [10, 31] 102% | viability [10, 32] 111% | viability [10, 33] 120% | viability [10, 34] 105% | viability [10, 36] 108% | viability [10, 37] 111% | viability [10, 40] 104% | viability [10, 41] 109% | viability [10, 45] 118%
0.829: fold change [7, 14]

CCN1CCN(c2ccc(Nc3cc(N(C)C(=O)Nc4c(Cl)c(OC)cc(OC)c4Cl)ncn3)cc2)CC1
active: AC50 [1] 0.235 µM | AC50 [2] 23.5 µM | AC50 [3] 33.2 µM | AC50 [4] 0.332 µM | AC50 [5] 0.209 µM | AC50 [11] 8.33 µM

c1ccc2c(CCNc3ccc(Nc4ccncc4)cc3)c[nH]c2c1
6510: cell count [8]
inactive: fold change [7, 13] 1.02 | plate-normalised HSF1 focus index [8] 0.99 | z-score [9, 17] -0.455 | viability [10, 19] 116% | viability [10, 20] 111% | viability [10, 21] 114% | viability [10, 22] 116% | viability [10, 23] 116% | viability [10, 24] 111% | viability [10, 25] 117% | viability [10, 26] 121% | viability [10, 27] 116% | viability [10, 29] 112% | viability [10, 30] 119% | viability [10, 31] 111% | viability [10, 32] 105% | viability [10, 33] 111% | viability [10, 34] 122% | viability [10, 35] 104% | viability [10, 36] 111% | viability [10, 37] 112% | viability [10, 38] 122% | viability [10, 39] 110% | viability [10, 40] 101% | viability [10, 42] 110% | viability [10, 43] 107% | viability [10, 44] 107% | viability [10, 46] 104% | viability [10, 48] 106%
2490: cell count [7, 16]
2540: cell count [7, 15]
-0.197: SSMD [8]
-0.307: z-score [9, 18]
active: AC50 [1] 18.6 µM | AC50 [2] 18.7 µM | AC50 [3] 18.7 µM | AC50 [4] 20.9 µM | AC50 [5] 26.3 µM | AC50 [11] 23.5 µM | IC50 [12] 5.9 µM | viability [10, 28] 99.7% | viability [10, 41] 99.7% | viability [10, 45] 94.3% | viability [10, 47] 25.5% | viability [10, 49] 78.5% | viability [10, 50] 99%
1.37: fold change [7, 14]

O=C1NC(=O)/C(=C/c2ccc3c(c2)OC(F)(F)O3)S1
1.16 and 0.645: fold change [7, 14]
inactive: outcome [1] | outcome [2] | outcome [3] | outcome [4] | outcome [5] | outcome [11] | outcome [12] | fold change [7, 13] 0.88 and 0.952
9160 and 6280: cell count [7, 16]
8070 and 5980: cell count [7, 15]
